This is a sample that favours compounds with a hit; in the whole collection about 2.4% have one here.
CRFBP-R2 block – blocks CRF-induced signaling of the CRF-BP/CRF-R2 complex. 350,000 compounds, 0.59% hits. HEK293 CRF-R2/CRF-BP, CRF-induced calcium fluorescence. AID 588475. inhibition, % at 11.8 µM;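 active = inhibition of the ligand-induced calcium signal above about 50% at the single tested concentration, limit read from the data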
TLR9-MyD88 block – TLR9-MyD88 interaction inhibition | Q9NR96+Q99836 | CHO BLA complementation TLR9-MyD88, CCF4 FRET ratio | inhibition, % at 4.98 µM | 340,000 compounds, 0.21% hits;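 active = inhibition above the mean over all tested compounds plus 3 SD, cut at about 21% in these data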;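 also: 0% = DMSO only wells and 100% = clavulanate BLA inhibitor control wells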
TLR4-MyD88 BLA – inhibitors of human TLR4-MyD88 binding | HeLa CL3-4 TLR4/MyD88 BLA complementation, FRET ratio | inhibition, % at 8.4 µM | 200,000 compounds, 0.18% hits; in the data active = inhibition above about 25%;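 also: 0% = vehicle and 100% = reference inhibitor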
ABHD5-PLIN5 inh – inhibitors of human ABHD5-perilipin-5 interaction; Q00G26+Q8WTS1; Split G. princeps luciferase complementation, luminescence, 4 h; inhibition, % at 4 µM; 360,000 compounds, 0.78% hits; AID 602281;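 active = inhibition above the mean inhibition across every tested compound plus 3 SD, cut at about 22% in these data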;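 also: 0% = DMSO only wells and the 100% control is not disclosed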
NOD2 RIPK2 PPI – blocks binding of human NOD2 to RIPK2. O43353. CHO BLA complementation NOD2-RIPK2, CCF4 ratio. inhibition, % at 4.98 µM. 360,000 compounds, 0.38% hits; in the data active = inhibition above about 21%;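 also: 0% = vehicle only and 100% = reference blocker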
m5-HT2A agonist – mouse HTR2A agonism via beta-arrestin recruitment; activation, % at 7.6 µM; CHO-K1 mHTR2A beta-arrestin complementation, luminescence; percent of 30 µM serotonin response; 360,000 compounds, 0.66% hits; P35363;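 active = activation above a run cutoff, the mean activation of all tested compounds plus 3 SD, cut at about 14% in these data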;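 also: 0% = plate median of compound wells and 100% = 30 µM serotonin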
Target sequence (P35363 whole entry, looked up): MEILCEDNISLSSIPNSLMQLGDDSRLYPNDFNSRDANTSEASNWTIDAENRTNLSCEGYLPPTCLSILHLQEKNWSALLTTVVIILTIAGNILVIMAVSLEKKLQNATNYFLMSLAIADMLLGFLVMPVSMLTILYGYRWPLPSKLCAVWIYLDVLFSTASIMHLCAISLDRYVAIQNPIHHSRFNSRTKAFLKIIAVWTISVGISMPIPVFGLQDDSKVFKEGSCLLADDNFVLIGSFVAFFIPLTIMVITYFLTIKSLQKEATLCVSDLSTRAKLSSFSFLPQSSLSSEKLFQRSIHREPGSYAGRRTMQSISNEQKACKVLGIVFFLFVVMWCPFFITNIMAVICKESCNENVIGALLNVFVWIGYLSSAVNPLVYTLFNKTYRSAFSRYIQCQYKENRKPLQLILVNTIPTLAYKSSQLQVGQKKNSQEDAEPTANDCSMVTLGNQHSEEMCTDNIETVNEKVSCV
ABHD5 PLIN5 conf – confirmation of human ABHD5-PLIN5 interaction inhibitors. 2,200 compounds, 67% hits. shares compounds with ABHD5-PLIN5 inh. AID 651612. biochemical ABHD5-PLIN5 interaction, luminescence. inhibition, % at 4 µM; in the data active = inhibition above about 23%;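 also: 0% = DMSO vehicle wells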
HNF4 split-luc – active in HNF4 split-luciferase counter-screen for ABHD5-PLIN5 inhibitors; shares compounds with ABHD5-PLIN5 inh; HNF4 dimerization, luminescence, biochemical; 2,200 compounds, 77% hits; inhibition, % at 4 µM;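 active = mean inhibition across replicate wells exceeding the computed hit threshold, cut at about 13% in these data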;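 also: light from luciferase halves that rejoin when HNF4 fusion proteins dimerize; 0% = DMSO only wells and the 100% control is not given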
Numbers without * were called inactive; nt = no result given.

SMILES	CRFBP-R2 block	TLR9-MyD88 block	TLR4-MyD88 BLA	ABHD5-PLIN5 inh	NOD2 RIPK2 PPI	m5-HT2A agonist	ABHD5 PLIN5 conf	HNF4 split-luc
CC(=O)NCCNc1nc2cc(-c3cccc(Cl)c3)sc2c(=O)n1C	nt	nt	nt	11	5	-2	nt	nt
COC(=O)c1ccc2nc(-c3ccco3)c(Cc3ccc(C)cc3)n2c1	nt	nt	nt	39*	3	-7	19	42*
CC(=O)NCCNc1nc2cc(-c3ccccc3CO)sc2c(=O)n1C	nt	nt	nt	1	-10	-1	nt	nt
CCN(C(=O)CSc1nc2ccccc2o1)C1CCS(=O)(=O)C1 (stereo not drawn)	14	3	nt	2	1	3	nt	nt
COc1ccc(NC(=O)c2onc(C)c2Cl)cc1	-9	-7	nt	3	-4	1	nt	nt
O=C(CC(C(=O)O)c1cccc(Cl)c1)c1ccccc1 (stereo not drawn)	12	1	nt	-12	5	-2	nt	nt
CCN1C/C(=C/c2cccc([N+](=O)[O-])c2)C(=O)/C(=C/c2cccc([N+](=O)[O-])c2)C1	-8	1	7	40*	-4	5	102*	97*
COc1ccc(Cl)cc1CC1(C)C(=O)Nc2ccc(S(=O)(=O)NC3CCCCC3)cc21 (stereo not drawn)	nt	nt	nt	-9	3	0	nt	nt
CC(=O)Nc1ccc(S(=O)(=O)N2c3ccc(F)cc3CCC2C)cc1 (stereo not drawn)	7	-2	nt	27*	-5	-1	46*	5
Cc1ccc(C(=O)Oc2ccc(C(=O)COC(=O)C3CC(=O)N(Cc4ccco4)C3)cc2)cc1 (stereo not drawn)	8	16	-3	8	5	2	nt	nt
O=C(/C=C/c1cccc2ccccc12)c1ccncc1	-96	-1	-7	65*	11	1	96*	96*
COc1ccc(C(=O)CC(SCC(NC(C)=O)C(=O)O)c2ccc(Cl)cc2)cc1OC (stereo not drawn)	15	-11	nt	38*	-14	-4	24*	20*
CCc1nc2c(OCc3cc(Cl)cc(Cl)c3)cccn2c1N(C=O)Cc1ccc(OC)cc1	nt	nt	nt	3	-1	3	nt	nt
CC(C)(C)NC(=O)C(c1ccccc1F)n1c(=O)c(-c2ccco2)nc2ccccc21 (stereo not drawn)	nt	nt	nt	54*	-13	1	91*	36*
Cc1nc([N+](=O)[O-])c(Br)n1CC(=O)c1ccc2ccccc2c1	-37	-5	4	25*	22*	-6	53*	36*
O=C(O)c1cc(-c2ccc(-c3ccc(F)cc3)o2)nc2ccccc12	-5	9	nt	31*	-5	-1	20	61*
CSCCC(NC(=O)c1ccco1)C(=O)NNC(=O)c1n[nH]c(=O)c2ccccc12 (stereo not drawn)	-8	-3	nt	66*	-2	1	4	4
COC(=O)c1ccc(COC(=O)C2CCN(S(=O)(=O)c3c(C)cc(C)cc3C)CC2)o1	-2	1	nt	-3	-1	3	nt	nt
CCCC(=O)N1CCC1(C)C(=O)NS(=O)(=O)c1ccccc1 (stereo not drawn)	nt	nt	nt	-7	2	3	nt	nt
C#CCOCCOCCOCCNc1nc(N2CCN(C(=O)CCCCCCCCCCNC(=O)Cn3cc(C[C@@H](C)O)nn3)CC2)nc(N2CCN(C(=O)CCCCCCCCCCNC(=O)[C@@H]([C@H](C)O)n3cc(C)nn3)CC2)n1	8	-17	nt	97*	0	8	8	-7
O=C(Nc1ccc(F)cc1)C(c1cc2ccccc2o1)N1CCN(c2ccncc2)CC1 (stereo not drawn)	nt	nt	nt	8	14	-5	nt	nt
